Laboratory results taken from PubChem BioAssay (Tox21).
Inconclusive results are not listed. Unmarked numbers belong to inactive results. Calls come from the whole dose curve.

Assay: qHTS assay to identify small molecule agonists of the AP-1 signaling pathway - cell viability counter screen (AID 1159525); note: nearly all actives have a fitted effect of over 55% in size
Conditions: ME-180 (cervical carcinoma) AP-1-bla cells viability, ATP luminescence, 5 h; series mostly up to 76.8 µM; viability change, negative = cytotoxic: at the top concentration
Description: National Center for Advancing Translational Sciences [NCATS]
NIH Chemical Genomics Center [NCGC]
U.S. Environmental Protection Agency [EPA]
National Institutes of Environmental Health Sciences [NIEHS]
National Toxicology Program [NTP]
U.S. Food and Drug Administration [FDA]
Activator protein-1 (AP-1), a transcription factor, plays an important role in tumor genesis by regulating genes involved in cell proliferation, differentiation, apoptosis, and angiogenesis. AP-1 activity is induced by a complex network of signaling pathways that involves extracellular signals, such as growth factors. The AP-1 protein complex formed from c-Fos and c-Jun binding to the AP-1 response element results in transcriptional activation of genes containing such elements within their promoter.
Low molecular weight molecules have been discovered and developed to modulate various components of these signaling pathways, for example, MAP kinase inhibitors. However, many points of pathway modulation remain untested due to the lack of chemical probes making this signaling locus of general interest.
Using a beta-lactamase reporter-gene under control of the AP-1 response element, a cell-based assay [CellSensor(TM) AP-1-bla ME-180 developed by Invitrogen Corp.] was used to measure EGF-induced signaling. The Tox21 10K library compounds were measured for their ability to positively modulate the action of EC50 EGF on reporter gene activity. Compounds were screened in a 15-pt titration series in 1536-well format. The cytotoxicity of the Tox21 compound library against this cell line was tested in parallel by measuring the intra cellular ATP content in the same wells.
Tox21 Assay Protocol Summary:
2500 cells/5uL in Opti-MEM medium containing 0.5% dialyzed FBS, 0.1 mM NEAA, 1 mM sodium pyruvate and 10 mM HEPES was dispensed into 1536-well black wall/clear bottom plates using a Multidrop dispenser and cells were cultured at 37 degrees Celsius overnight. Next day 23 nL of compounds dissolved in DMSO, positive controls or DMSO were delivered to each well using a pin tool. The plates were incubated at 37 degrees Celsius for 5 hours. 1 uL of LiveBLAzerTM B/G FRET substrate (Solution A+B+C+D) was added to each well using a Flying Reagent Dispenser. After incubated at room temperature for 2.5 hours the plates were measured on an EnVision plate reader at Excitation 405nm, Emission1=460nm and Emission 2=530nm. The %Activity was determined from the ratio of 460nm/530nm.
After the plates were read for Beta-Lactamase assay on Envision; 3 ul Cell Titer Glo (Promega) was added to measure the cytotoxicity and the plates were then incubated at RT in dark for 30 min. The luminescence was read on ViewLux (Perkin Elmer, Shelton, CT) using 6 sec exposure. ViewLux data was expressed as relative luminescence units.
For primary data analysis, raw plate reads for each titration point were first normalized relative to […] EGF control (100%) and DMSO only wells (basal, 0%).
For primary data analysis for viability assay, raw plate reads for each titration point were first normalized Tetra n-octyl ammonium bromide control (-100%) and DMSO (control, 100%).

First: CO[C@H]1C=CO[C@@]2(C)Oc3c(C)c(O)c4c(O)c(c5c(c4c3C2=O)=NC2(CCN(CC(C)C)CC2)N=5)NC(=O)/C(C)=C\C=C/[C@H](C)[C@H](O)[C@@H](C)[C@@H](O)[C@@H](C)[C@H](OC(C)=O)[C@@H]1C
Second: COc1ccc(CCC(=O)c2c(O)cc(O[C@@H]3O[C@H](CO)[C@@H](O)[C@H](O)[C@H]3O[C@@H]3O[C@@H](C)[C@H](O)[C@@H](O)[C@H]3O)cc2O)cc1O
The “viability change, negative = cytotoxic” value of the first is lower: 0.15% for the first, 1.04% for the second.

Compared with `O=C(/C=C/c1ccccc1)OCCCc1ccccc1`, `c1ccc(COCc2ccccc2)cc1` is lower in “viability change, negative = cytotoxic” value: -0.703% for the first, -18.1% for the second.

First: Cc1nccn1-c1ccc(Sc2cccc(C3(C(N)=O)CCOCC3)c2)cc1
Second: CC(C)C(OC(=O)c1ccccc1)C(C)(C)COC(=O)c1ccccc1 (stereo not given)
The “viability change, negative = cytotoxic” value of the first is lower: 1.05% for the first, 1.21% for the second.

Compared with `C=CCOC(=O)/C=C\C(=O)OCC=C`, `CCOC(=O)CC(=O)C(=O)OCC` is lower in “viability change, negative = cytotoxic” value: 12.5% for the first, 0.853% for the second.

Compared with `CC(C)CCCC(=O)O`, `CC(C)(C)C(=O)O` is higher in “viability change, negative = cytotoxic” value: 0.076% for the first, 0.248% for the second.

Compared with `Cc1nc2ccccc2s1`, `Cc1oc(C)c(C(=O)Nc2ccccc2)c1C` is higher in “viability change, negative = cytotoxic” value: 0.956% for the first, 1.49% for the second.

First: CCCCCCCCCCCC[N+](C)(C)CC(=O)[O-]
Second: CCCCCCCCCCCC[N+](C)(C)CCCS(=O)(=O)[O-]
The “viability change, negative = cytotoxic” value of the first is lower: -12.2% for the first, -7.87% for the second.

Going from `CCOC(=N)CC(=O)OCC` to `CCC(C)=O`, the “viability change, negative = cytotoxic” value rises from 1.91% to 2.32%.

Going from `CCCCCCOC(=O)CCCCCCCC(=O)OCCCCCC` to `CCCCCCCC/C=C\CCCCCCCC(=O)OC(CO)CO`, the “viability change, negative = cytotoxic” value falls from 1.45% to 0.782%.

First: COCC(O)CO (stereo not given)
Second: CC(C)OCC1CO1 (stereo not given)
The “viability change, negative = cytotoxic” value of the first is lower: 2.26% for the first, 3.23% for the second.

First: NC(=O)Nc1ccc(Cl)cc1
Second: Nc1ccc(Cl)cc1[N+](=O)[O-]
The “viability change, negative = cytotoxic” value of the first is lower: 1.58% for the first, 5.49% for the second.

Going from `Oc1cc(O)c(Cl)cc1Cl` to `CCCc1c(OCCCOc2ccc(OCC(=O)O)cc2)ccc(C(C)=O)c1O`, the “viability change, negative = cytotoxic” value falls from 0.292% to -7.7%.

Going from `C[N+]1(C)CCC(=C(c2ccccc2)c2ccccc2)CC1` to `OC(CCCN1CCCCC1)(c1ccccc1)c1ccccc1`, the “viability change, negative = cytotoxic” value rises from -1.93% [at 35.3 µM] to 1.52% [at 35.3 µM].

Going from `CCC1(C)CC(=O)NC1=O` (stereo not given) to `Cn1c(=O)c2c(ncn2CC(=O)O)n(C)c1=O`, the “viability change, negative = cytotoxic” value falls from 3.39% [at 35.3 µM] to 2.9% [at 35.3 µM].

First: N#C/C(=C1\SCC(c2ccccc2Cl)S1)n1ccnc1 (stereo not given)
Second: COc1ccc([C@@H]2Sc3ccccc3NC(=O)[C@@H]2O)cc1
The “viability change, negative = cytotoxic” value of the first is lower: 3.51% [at 35.3 µM] for the first, 3.66% [at 35.3 µM] for the second.

Compared with `O=C(N/N=C/c1ccc([N+](=O)[O-])o1)c1ccc(O)cc1`, `CC(=O)CC(c1ccc([N+](=O)[O-])cc1)c1c(O)c2ccccc2oc1=O` (stereo not given) is lower in “viability change, negative = cytotoxic” value: 0.483% [at 35.3 µM] for the first, -1.13% [at 35.3 µM] for the second.

Compared with `CC1(C)O[C@@H]2C[C@H]3[C@@H]4CCC5=CC(=O)C=C[C@]5(C)[C@H]4[C@@H](O)C[C@]3(C)[C@]2(C(=O)CO)O1`, `C[C@@H]1C[C@H]2[C@@H]3CCC4=CC(=O)C=C[C@]4(C)[C@@]3(F)[C@@H](O)C[C@]2(C)[C@H]1C(=O)CO` is lower in “viability change, negative = cytotoxic” value: 8.86% [at 35.3 µM] for the first, -0.766% [at 35.3 µM] for the second.

First: C(=C\c1ccccc1)/CN1CCN(C(c2ccccc2)c2ccccc2)CC1
Second: CCN(Cc1cccc(S(=O)(=O)O)c1)c1ccc(C(=C2C=CC(=[N+](CC)Cc3cccc(S(=O)(=O)[O-])c3)C=C2)c2ccccc2)cc1
The “viability change, negative = cytotoxic” value of the first is lower: -10.9% [at 35.3 µM] for the first, -7.39% [at 35.3 µM] for the second.

First: C/C(=N/NC(=O)c1ccncc1)C(=O)O
Second: CCOc1cc(N)c(Cl)cc1C(=O)NCC1CN(Cc2ccc(F)cc2)CCO1 (stereo not given)
The “viability change, negative = cytotoxic” value of the first is higher: 0.901% [at 35.3 µM] for the first, -15.6% [at 35.3 µM] for the second.

Compared with `N#C[C@@H]1C[C@@H]2C[C@@H]2N1C(=O)[C@@H](N)C12CC3CC(CC(O)(C3)C1)C2`, `CN(C)CCOC1=Cc2ccccc2Sc2ccc(Cl)cc21` is lower in “viability change, negative = cytotoxic” value: -2.17% [at 35.3 µM] for the first, -12.7% [at 35.3 µM] for the second.
